Reference: ChEMBL document CHEMBL4513216, “Probing the Open Global Health Chemical Diversity Library for Multistage-Active Starting Points for Next-Generation Antimalarials” (ACS Infect Dis, 2020)
Out of some 69,000 compounds screened, about 8,600 (12%) showed an effect of 50% or more. The list comes from a sample in which strong results are over-represented; it also holds similar structures and randomly drawn compounds.

System: Plasmodium berghei
Test: Screen against P. berghei liver stage (PbLuc), transformed with Luciferase, at 10uM
Assay type: functional, HepG2
Settings: tested at 10 uM

Compound	INHIBITION
CC(NC(=O)CCOc1ccc(F)cc1)c1nnc2n1CCCCC2 (stereo unspecified)	28.8%
OC[C@H]1CCCN1c1nccc(-c2c[nH]nc2C2CCCCC2)n1	54.5%
Cc1cc(S(C)(=O)=O)c(C)c(S(=O)(=O)N2CCN(C)CC2)c1	31.9%
Cc1cc(N(C)C)nc(C2(C)CCNCC2)n1	-5.8%
O=c1[nH]c2nc(N3CCCC3)ncc2c(=O)n1-c1cccc(F)c1	2.69%
CCN1CCCC1CNCc1cc2cc3c(cc2[nH]c1=O)OCCO3 (stereo unspecified)	58.2%
COc1cccc2c1OCCCN(c1nc(N)nc3c1CCNC3)C2	27.6%
COC(=O)c1cnn(-c2cc(Oc3cccc(C)c3)ncn2)c1N	72%
O=C(NS(=O)(=O)Cc1ccc(F)cc1)C1CCc2ccccc21 (stereo unspecified)	11.7%
CN1CCC(N[C@@H]2CO[C@H](CNC(=O)Nc3ccccc3)[C@H]2O)CC1	60.1%
Cc1noc(CS(=O)(=O)CC(=O)NC(C)c2ccccc2)n1 (stereo unspecified)	31.2%
CC(C)NC(=O)N1CC[C@H]2[C@H]1CCN2c1ncccn1	-44.2%
CCOCCN1CCN(Cc2nc(C)no2)CC1CC (stereo unspecified)	54.4%
COCCn1ccc2c(NC(=O)c3n[nH]c4c3CCC4)cccc21	9.57%
CO[C@H]1CO[C@@]2(CCCN(C(=O)N(C)C)C2)C1	35.8%
O=C(c1ccc(N2CCCC2)nc1)N1CCCC(c2nccs2)C1 (stereo unspecified)	17.2%
N#Cc1ccc(Cl)cc1NCC1CCOC1 (stereo unspecified)	-10.5%
Cc1nc(C)n(CC2CCCN2CC(=O)Nc2ccncc2)n1 (stereo unspecified)	25.4%
CCOc1cccc2c1OCC(=O)N(c1ccc3c(c1)OCCO3)C2	56.5%
Cn1cc(CN2CCC3(CC(=O)N(c4ccc5c(c4)OCO5)C3)C2)cn1 (stereo unspecified)	27.3%
COc1ncc(-c2nccn2C(C)CCn2cccn2)cn1 (stereo unspecified)	66.9%
CCOC(=O)[C@@H]1CN2CCNC[C@@H]2[C@H]1c1ccccc1	46.4%

Compound	INHIBITION
Cc1ccc(N2CCC3(CCCN(C(=O)c4cnccn4)C3)C2)nn1 (stereo unspecified)	18.5%
CCn1cc(CCC(=O)NCc2csc(C3CC3)n2)c(C)n1	22.9%
O=C(NCCN1CCOCC1)c1ccc(-n2ccc3ccccc32)s1	63.2%
COCCOCC(=O)N1C[C@@H]2CC[C@H](Oc3ccccc3Cl)[C@@H]2C1	40%
CCN1CC(C(=O)N2CCN(c3cnn(C)c(=O)c3)CC2)CCC1=O (stereo unspecified)	-22%
COCC(=O)N1CCCn2c(CN3CCCCC3)nnc2C1	20.1%
CCN(CC)CCNC(=O)CCc1c(C)nn(-c2ccc(Cl)cc2)c1C	63.9%
CC(C)c1nnc2n1CCN(C(C)c1nnc(-c3cccs3)o1)C2 (stereo unspecified)	21.1%
Cc1cccc(CN2C[C@@H]3CN(C(=O)C4CC=CC4)C[C@@H]3C2=O)n1	14.9%
CCn1cc(CN(C)S(=O)(=O)c2ccc(C)c(C)c2)cn1	10.1%
NC(=O)Cn1ccc(O)c(Cc2ccc(Cl)cc2Cl)c1=O	71.9%
COc1ccc(C(=O)c2cnc(C(C)C)n2C)cc1	33.9%
CC(C)N1[C@@H](C(=O)NCCN(C)C)C[C@H]2CN(c3ncccn3)C[C@H]21	37.8%
CN1CCC(n2cc3nc(N)[nH]cc-3c2=O)CC1	43.3%
O=C1CC(c2ccc(C(F)(F)F)cc2)c2snc(C(=O)O)c2N1 (stereo unspecified)	42.4%
COCCO[C@@H]1CCN(C(=O)c2ccc(C)o2)[C@@H]1Cc1cnn(C)c1	21.6%
Cc1csc2c(=O)n3c(nc12)CCN(C(=O)c1cccnc1)CC3	36.4%
CCC(CC)CN1CCC(n2cc(C3CCCC3)nn2)CC1	60.4%
CN(c1ncc(C(N)=O)cc1Cl)C1CCC(c2ccccc2)CC1 (stereo unspecified)	38.1%
Cc1ccccc1CN1CCCC1c1cncc(Nc2nncs2)n1 (stereo unspecified)	22%
O=C(NCCN1CCCCCC1)c1coc(COc2ccc(F)cc2)n1	7.15%
N#CCCCOc1cccnc1NC(=O)Cc1ccccc1F	65.2%

Compound	INHIBITION
COc1ccc(CN(CCC#N)CCN2CCOCC2)cc1OC	43.4%
Cc1cc(C2CCCN2Cc2cc(=O)n(C)c(=O)n2C)no1 (stereo unspecified)	-10.3%
CS(=O)(=O)N1CCN(c2cnnc(N3CCCC3)c2)CC1	-11.4%
Cc1cc(-c2cncnc2)nc(C2CCCN2S(C)(=O)=O)n1 (stereo unspecified)	31.3%
Cc1cnc2c(C(=O)N(C)Cc3cc(C4CC4)[nH]n3)cnn2c1	21.8%
OCCNc1nccc(-c2c[nH]nc2-c2ccco2)n1	-43.4%
Cc1ccn(CCNC(=O)C2(C)CC(c3ccccc3)=NO2)n1 (stereo unspecified)	-3.94%
CCN(CCOC)C(=O)c1ccc2c(c1)nc(N1CC[C@H](O)C1)n2C	1.74%
c1cnc(N2CCC(c3cc4cccnc4[nH]3)CC2)nc1	23.2%
O=C1CC(N(C(=O)CCc2c[nH]c3ccccc23)C2CC2)C(=O)N1 (stereo unspecified)	41.8%
Cc1n[nH]c(C)c1CN(C)C(C(=O)O)c1ccc2c(c1)OCO2 (stereo unspecified)	11.2%
CC(C)CC(C)NC1CCN(c2ccc(-c3cscn3)cc2)CC1 (stereo unspecified)	45.2%
CCn1c2c(ccc1=O)CC(NCc1cnn(C)c1)CC2 (stereo unspecified)	12.2%
COc1ccccc1C(O)CNC(=O)Nc1cccnc1OC (stereo unspecified)	-13.5%
COc1ccc(CNC(Cc2ccsc2)c2ccc(C)cn2)c(OC)c1 (stereo unspecified)	68.4%
CCOc1nnc(CN2CCN(CCOC)C(C)C2)s1 (stereo unspecified)	51.7%
N#CC1CCCN(c2ncnc3c2CCN(Cc2ccccc2)CC3)C1 (stereo unspecified)	67.8%
Cc1cccc(CN2CCCn3c(nnc3Cn3cccn3)C2)n1	-23%
CCc1ccc(CCn2cnc(C#N)n2)cc1	37.4%
O=C1CC(C(=O)NCCN2CCOC2=O)c2cc(F)ccc2N1 (stereo unspecified)	36.4%
CCC[C@H]1CN(c2nc(CO)cs2)C[C@@H]1NC(=O)C1CCC1	48.2%
O[C@@]1(c2ccccn2)CC[C@H]2CN(Cc3ccccn3)C[C@H]21	29.3%

Compound	INHIBITION
O=C(CN1CCCC(c2ncc[nH]2)C1)NCC(F)(F)F (stereo unspecified)	81.2%
CCc1oc(C(=O)N2CCC(N(CC)C(C)=O)C2)cc1CN(CC)CC (stereo unspecified)	19.4%
CN(CCNC(=O)N1CCCC1)C(=O)OC(C)(C)C	-30.5%
Cc1noc(C)c1CN1C[C@@H]2COC[C@@H](CC(=O)N3CCCO3)[C@@H]2C1	-0.388%
Cc1nc(C(C)(C)C)sc1C(=O)NCCn1ccnc1	30.9%
Cc1cccc(OCCNC(=O)CN2CCCC2Cn2cncn2)c1 (stereo unspecified)	12.7%
Cc1cccc(N2N=C(C(=O)NC(C)CCc3ccco3)CCC2=O)c1 (stereo unspecified)	12.4%
CC1CCN(CCNC(=O)Nc2ccc(F)cc2Cl)CC1	56.4%
CCCc1nc(N2CCCN3CCC[C@H]3C2)c2cnn(C)c2n1	27.7%
CCN1CCn2c(C)cnc2C12CCN(C(=O)c1ccc(Cl)cc1)CC2	31.9%
Cc1cc(NC(=O)C2CN(Cc3ccccc3)CCO2)ccn1 (stereo unspecified)	96.2%
CCn1cnnc1CNC(=O)c1cc(F)ccc1OC	29.7%
COc1ccccc1C1=NOC(CC2(C(=O)O)CCOCC2)C1 (stereo unspecified)	29.2%
O=C1CCCN1Cc1ncn2c1CN(C(=O)Cc1cccs1)CCC2	32.2%
Cc1c(CS(C)(=O)=O)cccc1NCC1CCCCC1	-0.514%
CN(C)C[C@H]1OC[C@@H]2CCN(C(=O)c3cccn3C)C[C@@H]21	4.2%
Cc1ccccc1S(=O)(=O)N(C)[C@@H]1CC[C@@H](n2ccnc2C)[C@@H]1O	38.15%
Cc1nn(CCC#N)c(C)c1CCC(=O)N(C)C	49.5%
COC(=O)[C@H](C)NC(=O)c1nc(C2CC2)n(-c2ccccc2Cl)n1	-20.8%
N#Cc1cc(NC(=O)c2cc[nH]n2)ccc1N1CCC(O)CC1	9.65%
CS(=O)(=O)NC1(CCc2ccc(NC(=O)C3CC3)nc2)CCCCC1	40.6%
Cc1cc(C)cc(OCCN(C)Cc2cscn2)c1	28.1%

Compound	INHIBITION
CN(Cc1nccn1CC(F)(F)F)C(=O)c1ccc2c(c1)OCO2	6.33%
CC(NC(=O)c1cccs1)C(=O)NCc1ccccn1 (stereo unspecified)	21.6%
COCCN1CCO[C@@H]2CN(Cc3ccc(C)s3)C[C@@H]2C1	24.6%
CCOc1nnc(CN2CCN(CCOC)CC2)s1	53.4%
CCOCC1CN(S(C)(=O)=O)Cc2cnn(CC3CCOCC3)c21 (stereo unspecified)	30.1%
CC1CN(C)c2ccccc2CN1CCn1cncn1 (stereo unspecified)	38%
Cc1ccc(N2CCCN(C(=O)CCc3ccsc3)CC2)nn1	1.04%
O=C(CN1CCN(c2ccc3nncn3n2)CC1)NC1CCCCC1	-4.16%
O=C1N[C@H]2OCCC[C@H]2[C@H](c2ccccc2C(=O)O)N1	-0.495%
O=C(COc1cccc(Cl)c1)N1CCOCC(O)(CN2CCCC2)C1 (stereo unspecified)	-18.9%
O=C(Nc1nc(-c2ccccc2)ns1)N1CCC(CO)CC1	-95.1%
Cc1nc(N2CCOCC2)nc2c1CCN(C(=O)C1(C#N)CC1)CC2	30.3%
c1cc(CCNc2ncnc3c2CCN(Cc2ccoc2)CC3)ccn1	12.8%
COCCN1C(=O)CCC12CCCN(C(=O)NC(C)C)CC2 (stereo unspecified)	18.6%
CCN(CC)C(=O)CCCNC(=O)c1csc(NC2CC2)n1	28%
CN(C)C(=O)c1n[nH]c2c1CN(Cc1ccccn1)CC2	-27%
CNc1nc(CNC(=O)Nc2ccc(SC)c(F)c2)cs1	-4.35%
Cc1cnn(CCCn2ncc(N3CCC(CN)C3)cc2=O)c1 (stereo unspecified)	66.5%
